# Reference: the supplement of paper PMC4466140
# Biological target: ScBbc1
# Experiment: SPOT peptide array binding signal intensity (averaged, normalized) (arbitrary units (background-subtracted, floor 0; scale differs between SH3 domains)); higher = stronger binding of the SH3 domain to the peptide
# Procedure, shortened: (§1)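 Spot intensities were captured after detection with anti-GST antibody, an HRP-linked anti-mouse secondary and luminol, and quantified with Genespotter. The probes were GST-fused SH3 domains from four yeast species, produced in E. coli BL21(DE3), purified on glutathione Sepharose and incubated at 10 μg/ml overnight at 4°C on cellulose-bound synthetic 15-mer peptides with cysteines replaced by serines. Binding signal is the normalized, background-subtracted spot intensity averaged over replicates, and its arbitrary units differ between domains.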
row,Binder,SPOT peptide array binding signal intensity
1,TTNRGPPPLPPRANV,74

# Biological target: ScBem1-D1
# Experiment: as above
# Procedure, shortened: as §1
row,Binder,SPOT peptide array binding signal intensity
1,TTNRGPPPLPPRANV,6

# Biological target: ScBzz1-D1
# Experiment: as above
# Procedure, shortened: as §1
row,Binder,SPOT peptide array binding signal intensity
1,TTNRGPPPLPPRANV,144

# Biological target: ScBzz1-D2
# Experiment: as above
# Procedure, shortened: as §1
row,Binder,SPOT peptide array binding signal intensity
1,TTNRGPPPLPPRANV,8

# Biological target: ScCyk3
# Experiment: as above
# Procedure, shortened: as §1
row,Binder,SPOT peptide array binding signal intensity
1,TTNRGPPPLPPRANV,1

# Biological target: ScFus1
# Experiment: as above
# Procedure, shortened: as §1
row,Binder,SPOT peptide array binding signal intensity
1,TTNRGPPPLPPRANV,≤ 0

# Biological target: ScHof1
# Experiment: as above
# Procedure, shortened: as §1
row,Binder,SPOT peptide array binding signal intensity
1,TTNRGPPPLPPRANV,272

# Biological target: ScHse1
# Experiment: as above
# Procedure, shortened: as §1
row,Binder,SPOT peptide array binding signal intensity
1,TTNRGPPPLPPRANV,21.5

# Biological target: ScLsb1
# Experiment: as above
# Procedure, shortened: as §1
row,Binder,SPOT peptide array binding signal intensity
1,TTNRGPPPLPPRANV,576

# Biological target: ScLsb2
# Experiment: as above
# Procedure, shortened: as §1
row,Binder,SPOT peptide array binding signal intensity
1,TTNRGPPPLPPRANV,583

# Biological target: ScLsb3
# Experiment: as above
# Procedure, shortened: as §1
row,Binder,SPOT peptide array binding signal intensity
1,TTNRGPPPLPPRANV,6820

# Biological target: ScLsb4
# Experiment: as above
# Procedure, shortened: as §1
row,Binder,SPOT peptide array binding signal intensity
1,TTNRGPPPLPPRANV,3960

# Biological target: ScMyo3
# Experiment: as above
# Procedure, shortened: as §1
row,Binder,SPOT peptide array binding signal intensity
1,TTNRGPPPLPPRANV,492

# Biological target: ScMyo5
# Experiment: as above
# Procedure, shortened: as §1
row,Binder,SPOT peptide array binding signal intensity
1,TTNRGPPPLPPRANV,277

# Biological target: ScNbp2
# Experiment: as above
# Procedure, shortened: as §1
row,Binder,SPOT peptide array binding signal intensity
1,TTNRGPPPLPPRANV,43

# Biological target: ScPex13
# Experiment: as above
# Procedure, shortened: as §1
row,Binder,SPOT peptide array binding signal intensity
1,TTNRGPPPLPPRANV,2050

# Biological target: ScRvs167
# Experiment: as above
# Procedure, shortened: as §1
row,Binder,SPOT peptide array binding signal intensity
1,TTNRGPPPLPPRANV,2870

# Biological target: ScSho1
# Experiment: as above
# Procedure, shortened: as §1
row,Binder,SPOT peptide array binding signal intensity
1,TTNRGPPPLPPRANV,128

# Biological target: ScSla1-D1-D2
# Experiment: as above
# Procedure, shortened: as §1
row,Binder,SPOT peptide array binding signal intensity
1,TTNRGPPPLPPRANV,255

# Biological target: ScSla1-D3
# Experiment: as above
# Procedure, shortened: as §1
row,Binder,SPOT peptide array binding signal intensity
1,TTNRGPPPLPPRANV,15.2

# Biological target: SpAbp1-D1
# Experiment: as above
# Procedure, shortened: as §1
row,Binder,SPOT peptide array binding signal intensity
1,TTNRGPPPLPPRANV,41.5

# Biological target: SpBbc1
# Experiment: as above
# Procedure, shortened: as §1
row,Binder,SPOT peptide array binding signal intensity
1,TTNRGPPPLPPRANV,106

# Biological target: SpBzz1-D1
# Experiment: as above
# Procedure, shortened: as §1
row,Binder,SPOT peptide array binding signal intensity
1,TTNRGPPPLPPRANV,3230

# Biological target: SpBzz1-D2
# Experiment: as above
# Procedure, shortened: as §1
row,Binder,SPOT peptide array binding signal intensity
1,TTNRGPPPLPPRANV,11

# Biological target: SpCyk3
# Experiment: as above
# Procedure, shortened: as §1
row,Binder,SPOT peptide array binding signal intensity
1,TTNRGPPPLPPRANV,16

# Biological target: SpHof1
# Experiment: as above
# Procedure, shortened: as §1
row,Binder,SPOT peptide array binding signal intensity
1,TTNRGPPPLPPRANV,15.2

# Biological target: SpHof1-2
# Experiment: as above
# Procedure, shortened: as §1
row,Binder,SPOT peptide array binding signal intensity
1,TTNRGPPPLPPRANV,42.8

# Biological target: SpHof1-3
# Experiment: as above
# Procedure, shortened: as §1
row,Binder,SPOT peptide array binding signal intensity
1,TTNRGPPPLPPRANV,344

# Biological target: SpHse1
# Experiment: as above
# Procedure, shortened: as §1
row,Binder,SPOT peptide array binding signal intensity
1,TTNRGPPPLPPRANV,≤ 0

# Biological target: SpLsb1
# Experiment: as above
# Procedure, shortened: as §1
row,Binder,SPOT peptide array binding signal intensity
1,TTNRGPPPLPPRANV,1680

# Biological target: SpLsb4
# Experiment: as above
# Procedure, shortened: as §1
row,Binder,SPOT peptide array binding signal intensity
1,TTNRGPPPLPPRANV,4080

# Biological target: SpMyo1
# Experiment: as above
# Procedure, shortened: as §1
row,Binder,SPOT peptide array binding signal intensity
1,TTNRGPPPLPPRANV,853

# Biological target: SpNbp2
# Experiment: as above
# Procedure, shortened: as §1
row,Binder,SPOT peptide array binding signal intensity
1,TTNRGPPPLPPRANV,≤ 0

# Biological target: SpPex13
# Experiment: as above
# Procedure, shortened: as §1
row,Binder,SPOT peptide array binding signal intensity
1,TTNRGPPPLPPRANV,7

# Biological target: SpRvs167
# Experiment: as above
# Procedure, shortened: as §1
row,Binder,SPOT peptide array binding signal intensity
1,TTNRGPPPLPPRANV,2550

# Biological target: SpSla1-D1-D2
# Experiment: as above
# Procedure, shortened: as §1
row,Binder,SPOT peptide array binding signal intensity
1,TTNRGPPPLPPRANV,1

# Biological target: SpSla1-D3
# Experiment: as above
# Procedure, shortened: as §1
row,Binder,SPOT peptide array binding signal intensity
1,TTNRGPPPLPPRANV,≤ 0
